Here are results for 38 compounds from PubChem BioAssay (NCI).

The panel holds about 83,000 compounds, 20% with a hit somewhere; the sample as a whole holds those more often.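 Cell lines were cultured in 96-well plates, exposed to a single compound concentration, and assessed for percent growth 48 hours later.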 Active and inactive are the calls of the source. How the source made its calls: active means growth percent below 10; inactive means the rest.

In the test the test system is HT29 colon. The experiment in a line: NCI-60 one-dose screen, 48 h (100 = growth as untreated, 0 = no growth, -100 = all killed). Conditions: 10 µM unless noted.
On to `O=C1OC(Cc2ccccc2)C1c1ccccc1` (stereo not drawn), for which the growth was 106% (inactive).
As to `O=C1Nc2cc(-c3ccc(NC(=O)c4ccccc4)cc3)ccc2/C1=C/c1ccc[nH]1`, the growth is 109% (inactive).
Then `O=C(N/N=C/c1cc2ccccc2n2nnnc12)Nc1ccccc1`, with 97.2% (inactive).
In the case of `O=C1c2ccc3c4c(ccc(c24)C(=O)N1CCCNCc1ccccc1)C(=O)N(CCCNCc1ccccc1)C3=O`, the growth was -63.5% (active).
For `C=C1C(=O)O[C@H]2[C@H]1CC/C(COC(=O)NCCc1c[nH]c3ccc(OC)cc13)=C\CC[C@@]1(C)O[C@@H]21`, the growth was -15.2% (active).
The value for `CCOc1ccc(Nc2nc(-c3ccc4c(c3)NC(=O)CO4)cs2)cc1` was 62% (inactive).
Consider `COc1ccc(C(=O)c2cc(C)c(OC)c(C)c2)c(OC)c1OC(=O)C(Cl)Cl`, for which the growth was 22.4% (inactive).
On to `CN(C)c1ccc(Nc2c3ccccc3nc3cc(NC(=O)CCN4CCCC4)ccc23)cc1`, for which the growth was 1.99% (active).
The value for `Cc1nc(N)nc(N[C@@H](C)c2nc3cccc(NCc4ccc(C(=O)NO)cc4)c3c(=O)n2-c2ccccc2)n1` was 77.3% (inactive); that for `COc1ccc(C/C(=C(\C)c2ccc(OCCN3CCCC3)cc2)c2ccc(OCCN3CCCC3)cc2)cc1` was -58.1% (active).
Turning to `NC(=NCCCOc1ccc(F)cc1)Nc1ccc(Cl)cc1`, the growth was 13.8% (inactive).
Then `CCCOC(=O)N[C@H]1CCc2c(Cl)c(OC)c(OC)c(OC)c2-c2ccc(SC)c(=O)cc21`, with 14.7% (inactive); and `N#Cc1c(NC(=O)NCc2ccccc2)sc2c1CCCC2`, with 12.8% (inactive).
`NCCCCCCNc1cc(-c2cccc(OC(F)(F)F)c2)nc2ccc(N3CCCC3)cc12`: the growth was -2.69% (active).
The value for `C[C@H]1[C@H](C)CC[C@]2(C(=O)NCC#CCN3CCN(C)CC3)CC[C@]3(C)C(=CC[C@@H]4[C@@]5(C)Cc6c([nH]c7ccccc67)C(C)(C)[C@@H]5CC[C@]43C)[C@H]12` was 19.3% (inactive).
Consider `N#Cc1c(NCc2ccccc2I)sc2c1CCCCC2`, for which the growth is 99.8% (inactive).
For the compound `CN1C(=O)NC(c2ccc3c(c2)OCO3)C=C1c1ccccc1` (stereo not drawn), the growth is 84.2% (inactive).
Take `COc1cc(/C=C\C(=O)O)ccc1OCc1ccccc1`: the growth was 105% (inactive).
Then `CCN(CC)c1ccc(/C=N/NC(=O)CSc2nc3ccccc3c(=O)n2Cc2ccc(S(N)(=O)=O)cc2)c(O)c1`, with 32.1% (inactive).
Take `Cc1ccc(S(=O)(=O)NNC(=O)/C(=C\c2ccc(Cl)cc2)c2nc3ccccc3s2)cc1`: the growth is 106% (inactive).
With `CCOC(=O)[C@@H]1CCCN(S(=O)(=O)c2ccc(S(=O)(=O)N(CC)CC)c(F)c2)C1`, the growth is 83% (inactive).
With `Cc1ccc(CNc2c3ccccc3nc3cc(NC(=O)CCN4CCCC4)ccc23)cc1`, the growth is 0.938% (active).
As to `COc1ccc(CC(C)=C(c2ccc(OCCN3CCCCCC3)cc2)c2ccc(OCCN3CCCCCC3)cc2)cc1`, the growth is -85% (active).
`CCCCNC(=O)Oc1ccc(/C(=C(\C)c2ccccc2)c2ccc(OCCN3CCCCC3)cc2)cc1`: the growth is 0.947% (active).
As for `Cn1c2ccccc2c2c3c(c4c5ccccc5n(C)c4c21)C(=O)OC3`, the growth was 105% (inactive).
Then `CNC(=O)c1cc(Cn2nc(C)c(NC(=O)Nc3ccc(Cl)c(C(F)(F)F)c3)c2C)ccn1`, with 92.4% (inactive); and `O=C(Nc1ccc(NC(=O)c2cc(=O)[nH]c3ccccc23)cc1)Nc1cccc(Cl)c1`, with 88.4% (inactive); and `COc1ccc(C(=O)CSc2nc(-c3cc(OC)ccc3OC)cc(-c3ccc(Cl)cc3)c2C#N)cc1`, with 48.3% (inactive).
As for `Cc1cc(C)c(S(=O)(=O)Oc2ccccc2[N+](=O)[O-])c(C)c1`, the growth is 3.94% (active).
For `O=C(CCN1CCCC1)Nc1ccc2c(NCc3ccccc3)c3ccccc3nc2c1`, the growth is 3.9% (active).
Consider `CCN(CC)c1ccc(/C=N/NC(=O)CSc2nc3ccccc3c(=O)n2CCc2ccc(S(N)(=O)=O)cc2)c(O)c1`, for which the growth is 42.4% (inactive).
Turning to `O=C(CSc1nc2sc3c(c2c(=O)n1-c1ccc(Cl)cc1)CCCC3)Nc1nc(-c2cccc(Br)c2)cs1`, the growth was 61.7% (inactive).
Regarding `COc1ccc(C(C)=O)c(OC)c1`, the growth was 92% (inactive).
Turning to `COc1cccc(-c2nc3occn3c2-c2ccnc(NCCCNS(=O)(=O)c3ccc(C(F)(F)F)cc3)n2)c1`, the growth is 73.5% (inactive).
Then `C=C1C(=O)O[C@H]2[C@H]1CC/C(C(=O)NCCCCCNC(=O)/C1=C/CC[C@@]3(C)O[C@H]3[C@H]3OC(=O)C(=C)[C@@H]3CC1)=C\CC[C@@]1(C)O[C@@H]21`, with 102% (inactive); and `C=C1C(=O)O[C@H]2[C@H]1CC/C(COC(=O)NCc1c[nH]c3ccc(F)cc13)=C\CC[C@@]1(C)O[C@@H]21`, with -50.2% (active).
`Cc1cc2nc3c4cccc(O)c4n(CCN(C)C)c3nc2cc1C`: the growth was 31.1% (inactive).
For the compound `O=C(Cc1ccccc1)NNc1nc(Cl)nc(N2CCN(C(c3ccccc3)c3ccccc3)CC2)n1`, the growth is 72.6% (inactive).
